Where “and” joins values, the source holds several entries; their conditions need not be identical. Equal values may be shown once. About 83,000 compounds went through this panel and 20% of them were active in at least one assay; those are over-represented in the sample as a whole.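 The test compound was applied at a single concentration to cells in 96-well plates for 48 hours, and percent growth was recorded.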 Calls of active or inactive are those of the source. Rule for the calls: active = growth percent below 10; inactive = the rest.
Assays:
Assay in all cases: NCI-60 one-dose screen, 48 h (100 = growth as untreated, 0 = no growth, -100 = all killed)
MDA-MB-435 melanoma = conditions: 10 µM
SW-620 colon = conditions: 10 µM
MCF7 breast = tested on: MCF7 breast
HCT-116 colon = conditions: 10 µM
HCC-2998 colon = conditions: 10 µM
KM12 colon = conditions: 10 µM

Measured: growth

COc1ccc(N)c2c1C(=O)c1ccccc1C2=O
inactive: MDA-MB-435 melanoma 108% | SW-620 colon 106% | MCF7 breast; 10 µM 95.2% | HCT-116 colon 102% | HCC-2998 colon 105% | KM12 colon 102%

Cc1cc(O)c2c(c1O)C(=O)C13C(=C2O)C(=O)C2C(O)C1C1C(O)C3C(=O)C3=C(O)c4c(O)cc(C)c(O)c4C(=O)C321 (stereo not drawn)
active: MDA-MB-435 melanoma -14.7% | SW-620 colon 8.3% | MCF7 breast; 10 µM 4.59% | HCT-116 colon 2.8% | HCC-2998 colon -43.6% | KM12 colon -53.3%

Cc1cc(N=C2C=CC(=[N+](C)C)C=C2)c(N)cc1N
inactive: MDA-MB-435 melanoma 101% | SW-620 colon 84.9% | MCF7 breast; 10 µM 68.8% | HCT-116 colon 82.2% | HCC-2998 colon 60.8% | KM12 colon 89%

N#CC(=C1C=CC(=NO)C=C1)c1ccccc1
inactive: HCC-2998 colon 90.6%
active: MDA-MB-435 melanoma -20.7% | SW-620 colon 1.65% | MCF7 breast; 10 µM 8.32% | HCT-116 colon -47.8% | KM12 colon -57%

NCc1c(O)ccc2ccccc12
inactive: MDA-MB-435 melanoma 103% | SW-620 colon 107% | MCF7 breast; 10 µM 95.3% | HCT-116 colon 102% | HCC-2998 colon 102% | KM12 colon 96%

O=C1c2ccccc2CCC1(Br)Br
active: MDA-MB-435 melanoma 3.86% | SW-620 colon -45.5% | HCT-116 colon -90%
inactive: MCF7 breast; 10 µM 21.6% | HCC-2998 colon 77.2% | KM12 colon 87.2%

O=C(O)c1ccccc1.[Ag]
inactive: MDA-MB-435 melanoma 88.5% | MCF7 breast; 10 µM 96.4% | HCT-116 colon 96.8% | HCC-2998 colon 109% | KM12 colon 89.3%

Cn1c2nc3ccccc3c-2nc2ccccc21
inactive: MDA-MB-435 melanoma 109% and 125% | SW-620 colon 79% and 90% | MCF7 breast; 10 µM 77.3% and 67.5% | HCT-116 colon 92.7% and 80.9% | HCC-2998 colon 118% and 102% | KM12 colon 92.4% and 83.5%

CCC(=O)Oc1ccc(/C=N/NC(N)=S)nc1
inactive: MDA-MB-435 melanoma 54.9% | SW-620 colon 49.5% | MCF7 breast; 10 µM 22.5% | HCT-116 colon 42% | KM12 colon 60.5%

CO[C@@]12[C@H](COC(N)=O)C3=C(C(=O)C(C)=C(N)C3=O)N1C[C@@H]1N[C@@H]12
active: MCF7 breast; 25 µM -17.6% and -61.3%

O=C1C(Cl)=C(Cl)C(Cl)(Cl)C(Cl)C1(Cl)Cl (stereo not drawn)
inactive: MDA-MB-435 melanoma 111% | SW-620 colon 105% | MCF7 breast; 10 µM 96.8% | HCT-116 colon 102% | HCC-2998 colon 106% | KM12 colon 109%

C=C1N(C)c2ccc(Cl)cc2C1(C)C
inactive: MDA-MB-435 melanoma 77.1% | SW-620 colon 57.4% | MCF7 breast; 10 µM 89% | HCT-116 colon 17.2% | HCC-2998 colon 68.7% | KM12 colon 40.2%

N#CC(=S)Nc1cccc(Cl)c1
active: MCF7 breast; 100 µM 0.126% and -100%

Cc1cc(Cl)ccc1NC(=O)/C(Cl)=C1/Sc2ccccc2NC1=O
inactive: MDA-MB-435 melanoma 99.7% | SW-620 colon 113% | MCF7 breast; 10 µM 70.8% | HCT-116 colon 76.7% | HCC-2998 colon 119% | KM12 colon 96.4%

S=C1SCN(CCc2ccccc2)CN1CCc1ccccc1
inactive: MDA-MB-435 melanoma 98.6% | SW-620 colon 89.4% | MCF7 breast; 10 µM 40.7% | HCT-116 colon 102% | HCC-2998 colon 101% | KM12 colon 96.8%

CC1CCC2(C(=O)O)CCC3(C)C(=CCC4C5(C)CC(O)C(O)C(C)(CO)C5C(O)CC43C)C2C1C (stereo not drawn)
inactive: MDA-MB-435 melanoma 110% | SW-620 colon 107% | MCF7 breast; 10 µM 96.9% | HCT-116 colon 103% | KM12 colon 104%

Cc1cc(C)c(N2C(=O)CC(Sc3ccccc3N)C2=O)c(C)c1 (stereo not drawn)
active: MDA-MB-435 melanoma -20.8%
inactive: SW-620 colon 55.9% | MCF7 breast; 10 µM 31.7% | HCT-116 colon 79.2% | KM12 colon 50.9%

N#C/C(=C/N1C(=O)/C(=C/c2ccc([N+](=O)[O-])cc2)SC1=S)c1nc2ccccc2s1
inactive: MDA-MB-435 melanoma 99% | SW-620 colon 87.8% | MCF7 breast; 10 µM 60.7% | HCT-116 colon 85.9% | HCC-2998 colon 92.6% | KM12 colon 89.7%

CN(C)c1ccc(/C=C/c2ccnc3ccccc23)cc1N
inactive: MDA-MB-435 melanoma 38.6% | SW-620 colon 78.4% | MCF7 breast; 10 µM 62.9% | HCT-116 colon 49.3% | HCC-2998 colon 104% | KM12 colon 61.5%

COc1cc2c(cc1C[N+](C)(C)CSc1ccccc1)-c1ccccc1CC2
active: MCF7 breast; 100 µM -75.8% and -73.3%

Cn1ncc2cc3c(Nc4ccc(Cl)cc4)cccc3nc21
inactive: MDA-MB-435 melanoma 100% | SW-620 colon 97.5% | MCF7 breast; 10 µM 86.8% | HCT-116 colon 85.6% | HCC-2998 colon 110% | KM12 colon 90.8%

C=C(C)[C@@H]1CCc2c(O)c(O)c(=O)cc(C)c2C1
active: MCF7 breast; 100 µM -84.1% and -67.9%

O=C(CNS(=O)(=O)Cc1ccccc1)NNc1ccccc1
inactive: MDA-MB-435 melanoma 21.9% | MCF7 breast; 10 µM 76.5% | HCT-116 colon 55.6% | HCC-2998 colon 70.5% | KM12 colon 15%

O=C1C=CC(=O)N1c1ccc(N2C(=O)C=CC2=O)cc1
inactive: MDA-MB-435 melanoma 107% | SW-620 colon 112% | MCF7 breast; 10 µM 97% | HCT-116 colon 98.3% | HCC-2998 colon 115% | KM12 colon 113%

O=C(CCc1ccccc1)ON1C(=S)C(c2ccccc2)(c2ccccc2)N=C1Sc1ccccc1
active: MCF7 breast; 100 µM 1.09% and 4.44%

CN(CC(=O)O)c1ccc(/C=C/c2ccnc3ccccc23)cc1
inactive: MDA-MB-435 melanoma 38.1% | SW-620 colon 84.3% | MCF7 breast; 10 µM 31.8% | HCT-116 colon 89.4% | HCC-2998 colon 91.9% | KM12 colon 85.2%

Clc1c(Cl)c(Cl)c2c(nnn2C2CCCO2)c1Cl (stereo not drawn)
active: MCF7 breast; 100 µM 3.55% and -84.2%

O=S(=O)(c1cc(Cl)ccc1O)c1cc(Cl)ccc1O
inactive: MDA-MB-435 melanoma 93.4% | SW-620 colon 86.3% | MCF7 breast; 10 µM 92.9% | HCT-116 colon 77.1% | HCC-2998 colon 99.5% | KM12 colon 98.1%

O=C(NC(=S)Nc1ccccn1)c1ccccc1
inactive: MDA-MB-435 melanoma 105% | SW-620 colon 96.1% | MCF7 breast; 10 µM 24.3% | HCT-116 colon 87.9% | KM12 colon 97%
